Data published in PubChem BioAssay AID1159524 (National Center for Advancing Translational Sciences (NCATS), 2015).
The whole screen tested about 410,000 compounds, of which about 5,100 (1.2%) were called active. Another 8% or so got no clear call; they are omitted. Calls follow the shape of the full dose curve; tested in HEK293T cells. The list comes from a sample in which actives are over-represented; it also holds similar structures and randomly drawn compounds. Entries that show only a call come without a potency.

Assay: High Throughput Screening for Foot and Mouth Disease Virus Antivirals; also: read-out not given here; nearly all actives have a fitted effect of over 45% in size
Conditions: FMDV antiviral cell-based qHTS; series mostly up to 57.9 µM
Potency is read from the fitted curve at half-maximal effect.

Row | SMILES | Potency
1 | CN1CCC2(CC1)CCN(S(=O)(=O)c1ccccc1)CC2 | inactive
2 | O=C(c1cc(C(F)(F)F)cc(C(F)(F)F)c1)N1CCC2(CCCN(Cc3ccncc3)C2)CC1 | inactive
3 | CCOc1c(Br)cc(/C=C2\C(=O)N(CCC#N)N=C2C)cc1OC | 28.2 µM (active)
4 | c1ccc(-c2cnc(CN3CCN(c4ccccc4)CC3)o2)cc1 | inactive
5 | CCN(CC)c1ccc(NC(=O)CN2CCN(c3ccccn3)CC2)cc1 | inactive
6 | Cc1cccc(C2CC(=O)Oc3c2c(=O)n(C)c2ccccc32)c1 (centres undefined) | inactive
7 | CCn1c2ccccc2c2cc(CN3CCN(Cc4cccc(Cl)c4)CC3)ccc21 | inactive
8 | CC(C)(C)NC(=O)COC(=O)c1cc(Cl)ccc1[N+](=O)[O-] | inactive
9 | Oc1c(C(c2ccc(F)cc2)N2CCN(Cc3ccccc3)CC2)sc2nc(-c3ccco3)nn12 (centres undefined) | inactive
10 | COc1ccc(-c2c(C)c3ccc(O)c(CN4CCCC4)c3oc2=O)cc1OC | inactive
11 | O=S(=O)(c1ccc(Br)cc1)c1nnn2c1nc(NC1CCCCCC1)c1sccc12 | inactive
12 | COc1cccc(C(=O)Nc2c3c(nn2-c2cccc(C)c2C)CS(=O)(=O)C3)c1OC | inactive
13 | CCOc1cc(C(=O)Nc2nnc3n2CCS3)cc(OCC)c1OCC | inactive
14 | CCN1/C(=C\c2ccc3ccccc3[n+]2CC)Sc2cc(C)ccc21 | 35.5 µM (active)
15 | CCCC(=O)Nc1ccc(C(=O)N/N=C/c2ccc[nH]2)cc1 | 28.2 µM (active)
16 | CC(C)=CCC/C(C)=C/CC/C(C)=C/CC/C(C)=C/CO | inactive
17 | Cn1c(=O)c2c(SCC(=O)NCC3CCCO3)nc(-c3ccccc3F)nc2n(C)c1=O (centres undefined) | inactive
18 | O=C(C1CCC(Cn2c(=O)c3sccc3n(Cc3ccccc3F)c2=O)CC1)N1CCCCC1 (centres undefined) | inactive
19 | CCN(CC)CCCC(C)Nc1ccnc2cc(Cl)ccc12 (centres undefined) | inactive
20 | CCOC(=O)C1CCCN(C(=O)c2ccc(-n3ccc4ccccc43)s2)C1 (centres undefined) | inactive
21 | Cc1sc2nc(-c3ccccc3F)oc(=O)c2c1C | inactive
22 | N#Cc1ccc(CN2CCCC3(CCN(C(=O)c4ccco4)CC3)C2)cc1 | inactive

Row | SMILES | Potency
23 | Nc1nc(/C(=C/CC(=O)O)C(=O)N[C@@H]2C(=O)N3C(C(=O)O)=CCS[C@H]23)cs1 | inactive
24 | O=c1c(O)c(Br)ccc2c(Br)c(O)c(O)c(O)c12 | inactive
25 | CCCN(C/C=C/I)C1CCc2ccc(O)cc2C1 (centres undefined) | inactive
26 | Cc1ccc(C)c(OCC(=O)Nc2sc3c(c2C#N)CCCC3)c1C | inactive
27 | Cn1c(=O)c2c(nc(NCCc3ccccc3)n2Cc2ccccc2)n(C)c1=O | 14.1 µM (active)
28 | CN(C)c1ccc(-c2nc(NCCN3CCOCC3)c3ccccc3n2)cc1 | inactive
29 | O=C(CSc1ncc(CO)n1Cc1ccc(Cl)cc1)NCc1ccc(F)cc1 | inactive
30 | CC(NS(=O)(=O)c1ccc(Br)cc1)C(=O)NCC1CCCO1 (centres undefined) | 1 µM (active)
31 | NS(=O)(=O)c1ccc(NC(=O)COC(=O)C2(c3ccc(F)cc3)CCCC2)cc1 | 17.8 µM (active)
32 | O=C(CN1Cc2ccccc2OC(c2ccccc2)C1)N1CCCCC1c1cccnc1 (centres undefined) | inactive
33 | COc1cccc(N2CCN(C3CC(=O)N(c4ccc(Cl)cc4)C3=O)CC2)c1 (centres undefined) | inactive
34 | COc1cccc(CNc2nc(NCc3ccccc3OC)nc3ccsc23)c1 | 25.1 µM (active)
35 | OC(CN=c1sc2ccccc2n1CC(O)COc1ccccc1)COc1ccccc1 (centres undefined) | 20 µM (active)
36 | CCOC(=O)c1c(C)[nH]c(C)c1S(=O)(=O)N1CCC(C(=O)Nc2ccc(C)c(Cl)c2)CC1 | inactive
37 | CSc1nnc(NC(=O)c2nc(S(=O)(=O)Cc3ccc(C)cc3)ncc2Cl)s1 | 12.6 µM (active)
38 | COC(=O)C1CCCCN1Cc1ccc2c(c1)CN(Cc1cc(OC)c3c(c1)OCO3)CCO2 (centres undefined) | inactive
39 | CCOC(=O)c1c(C)[nH]c2c1-c1ccccc1C(=O)C2=O | 7.08 µM (active)
40 | CC(O)[C@@H](N)C(=O)O (some centres undefined) | inactive
41 | COc1ccc(OC)c(CNC(=O)CN2C(=O)CCn3nc(-c4cn(C)c5ccccc45)cc32)c1 | inactive
42 | C=C1C([C@@]2(C)C(OC(C)=O)CC(=O)O[C@@](C)(COC(C)=O)C2CC(=O)OC)C(OC=O)C(OC(=O)C(O)C(C)CC)[C@]2(C)C(c3ccoc3)CC(=O)C12O (some centres undefined) | inactive
43 | CCCCNS(=O)(=O)CCNCc1ccccc1OC | inactive
44 | Cc1ccc(CN2CCCn3nc(C(=O)NCc4ccccc4Cl)cc3C2=O)cc1 | inactive

Row | SMILES | Potency
45 | COc1cccc(C2C(C(=O)Nc3ccc(C)cc3C)=C(C)Nc3c(C(=O)Nc4ccccc4)cnn32)c1 (centres undefined) | inactive
46 | Cc1cccnc1C(NC(=O)C1CCN(Cc2ccc(Cl)c(Cl)c2)CC1)c1ccc(Cl)cc1 (centres undefined) | inactive
47 | COc1ccccc1N1CCN(C[C@@H]2CN3C(=O)N(C)c4ccccc4C3=N2)CC1 | inactive
48 | Cc1ccc(Nc2nc(CSc3nnc(-c4ccncc4)n3-c3ccccc3C)cs2)cc1 | 31.6 µM (active)
49 | c1ccc2c(NC3C4CC5CC(C4)CC3C5)nc(N3CCOCC3)nc2c1 (centres undefined) | 25.1 µM (active)
50 | C[C@@]12CCC3C(CC[C@@H]4CC(O)CC[C@@]34C)C1CCC2O (some centres undefined) | inactive
51 | CC(=O)c1ccc(NC(=O)CCc2nc(-c3ccc(C)cc3)no2)cc1 | inactive
52 | Cc1cccc(CNC(=O)c2cnn(-c3nccc(-c4ccccc4F)n3)c2C2CC2)n1 | inactive
53 | C#CCCCCCCCCCCCCCCCC(=O)O | inactive
54 | CCN1CCC(O)(/C=C/c2ccc(C)cc2)C(C(=O)/C=C/c2ccc(C)cc2)C1 (centres undefined) | 28.2 µM (active)
55 | CCOC(=O)c1c(C)[nH]c(C)c1S(=O)(=O)N(C)CC(=O)N1CCN(c2ccccc2)CC1 | inactive
56 | CCn1cc(C(=O)N2CCN(c3cc(C)ccc3C)CC2)c(=O)c2cc(S(=O)(=O)N(C)C3CCCCC3)ccc21 | inactive
57 | CCOC(=O)CN(C(=O)COc1nc(C)cc(C)c1C#N)c1ccc(Cl)cc1 | inactive
58 | c1ccc(CCCCN2CCC(c3ccccc3)CC2)cc1 | inactive
59 | O=C(NCCCN1CCN(c2cccc(Cl)c2)CC1)c1nnc(Cc2ccc(F)cc2Cl)o1 | inactive
60 | COc1cccc2oc(CCc3ccccc3)cc(=O)c12 | inactive
61 | CCOC(=O)N1CCN(Cc2ccc3c(c2)CN(C(=O)c2cccc(-n4cccn4)c2)CCO3)CC1 | inactive
62 | CCCOc1ccc(NC(=O)CC2C(=O)N(c3ccccc3)C(=O)N2Cc2ccco2)cc1 (centres undefined) | inactive
63 | CCn1cc(C(=O)NCc2ccccc2)c(=O)c2cc(S(=O)(=O)N3CCCCC3)ccc21 | inactive
64 | CCS(=O)(=O)Nc1cc(C(=O)N2C[C@@H](C)O[C@@H](C)C2)c2c(c1)nc(-c1ccccc1)n2C | inactive
